Compound activity deposited in PubChem by National Center for Advancing Translational Sciences (NCATS).
Shown are actives, neighbours in structure and some others; about 7.9% of the full set was active somewhere.
LASV entry inh = blocks Lassa virus binding to or entry into cells. Lassa virus pseudotype entry inhibition, cell reporter. Potency, µM (top dose mostly 37.9 µM), actives largely listed as inhibitors. hit rate 1.2% among 300,000. AID 540256; calls by dose curve; tested in HEK293 cells; further: nearly all actives have a fitted effect of over 50% in size
FMDV antiviral = blocks foot and mouth disease virus; FMDV antiviral cell-based qHTS; Potency, µM (highest dose often 57.9 µM), actives largely listed as inhibitors; hit rate 1.2% among 410,000; AID 1159524; calls by dose curve; tested in HEK293T cells; further: read-out not given here; nearly all actives have a fitted effect of over 45% in size
HCV inh = inhibitors of hepatitis C virus infection; hit rate 3.4% among 340,000; Huh7.5.1 HCVcc-Cre infection, luciferase reporter, 44 h; AID 651820; Potency, µM (titrated, usually from 41.8 µM), actives largely listed as inhibitors; active means well fitted inhibition curve with a large enough effect; inconclusive means small, poorly fitted or top-dose-only effect, or another doubt; inactive means no such curve, though single readings can be large or run the other way
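A cell-based infection assay in which seeded cells (1,000 per well) receive test compound after 4 h, are inoculated with HCVcc-Cre at approximately 0.5 moi, and are incubated 44 h before luminescence detection.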
HCMV antiviral = blocks human cytomegalovirus replication; AID 1259415; hit rate 4.5% among 410,000; HFF cells, HCMV-luciferase reporter, 72 h; hits give low values; activity change, negative = inhibition, % at 57.5 µM; in the data active means activity change below about -60%; inconclusive means no clear call, values can overlap the other calls; inactive means above about -39%
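HFF cells seeded 16 h at 37C, treated with compounds, infected with luciferase-reporter HCMV at MOI 1 PFU/cell; luciferase read at 72 h post infection, normalized to buffer-only and Salinomycin controls.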
Marburg entry inh = blocks Marburg virus binding to or entry into cells; Marburg virus pseudotyped entry inhibition, cell reporter; Potency, µM (top dose mostly 37.8 µM), actives largely listed as inhibitors; hit rate 1.8% among 300,000; AID 540276; calls by dose curve; tested in HEK293 cells
Large screens that a line does not name were inactive; ! = not confirmed by another sample.

N#C/C(=C\c1ccc(OCc2ccc(F)cc2)cc1)C(=O)Nc1cccc(C(=O)O)c1	HCMV antiviral -75.3 (no result: LASV entry inh, Marburg entry inh)
O=C(Nc1ccccc1)OC[C@@H]1C=CS(=O)(=O)N1Cc1ccc(Br)cc1	HCMV antiviral -101 (no result: LASV entry inh, HCV inh, Marburg entry inh)
CCN1CCN(CCNC(=O)c2ccc(/C=C3/Sc4ccccc4N(Cc4ccccc4C)C3=O)cc2)CC1	HCV inh 6.3µM, HCMV antiviral -63 (no result: LASV entry inh, Marburg entry inh)
Cn1c(CN2CCCC2)nc2cc(NC(=O)c3ccc(Cl)cc3)ccc21	HCV inh inconclusive, HCMV antiviral -73.0
O=C(Nc1ccc(NC(=O)c2ccco2)nc1)c1cccc(F)c1	LASV entry inh 10µM, HCV inh inconclusive, Marburg entry inh inconclusive
c1ccc2c(-c3cnc4cccnn34)cncc2c1	none (no result: LASV entry inh, HCV inh, Marburg entry inh)
CCOc1ccc(Cn2nnc(C(=O)Nc3cccc(SC)c3)c2N)cc1	none (no result: HCV inh)
COc1ccc(N(CC(=O)N/N=C/c2ccc(N(C)C)cc2)S(=O)(=O)c2ccccc2)cc1	LASV entry inh inconclusive, Marburg entry inh inconclusive
C=CCOc1ccc(CNC(C)(C)C)cc1OC	none
C#CCCCO/N=C1\C[C@@H](O)[C@@H](O)[C@@H]2[C@@H]3C(=O)N(c4ccc(F)cc4F)C(=O)[C@@H]3CC[C@@H]12	none (no result: LASV entry inh, FMDV antiviral, HCV inh, HCMV antiviral)
Cc1noc(C)c1CSCC(=O)Nc1nc(-c2ccc(F)c(F)c2)cs1	LASV entry inh inconclusive, FMDV antiviral 18µM, HCV inh 13µM, Marburg entry inh inconclusive
CCCC1CCC(C(=O)n2nc(N)c3cc4ccc(OC)cc4nc32)CC1 (stereo unspecified)	none
NS(=O)(=O)c1ccc(NC(=O)CN2CCN(Cc3ccccc3)CC2)cc1	none
Cc1cc(NC(=O)CN(C)S(=O)(=O)c2ccc3c(c2)CCC(=O)N3)ccc1Br	FMDV antiviral 14µM, HCMV antiviral inconclusive, Marburg entry inh inconclusive (no result: HCV inh)
COc1ccc(-c2c[n+]3c(n2-c2ccccc2)SCC3)cc1OC	HCMV antiviral inconclusive
O=C1c2cccc(O)c2C(=O)c2c(O)cccc21	none (no result: HCMV antiviral)
O=C(/C=C/c1ccc2c(c1)OCO2)Nc1nncs1	none (no result: LASV entry inh, Marburg entry inh)
N#Cc1cc2sc3nnc(-c4ccncc4)n3c2cc1C#N	HCV inh inconclusive, HCMV antiviral -62, Marburg entry inh inconclusive
COc1cc2cnc(-c3ccsc3)c(-c3ccc(F)cc3)c2cc1OC	FMDV antiviral inconclusive, HCV inh 6.3µM (no result: LASV entry inh, Marburg entry inh)
CCOC(=O)c1cccc(NC(=O)c2ccc3nc(CCc4ccccc4)oc3c2)c1	none (no result: HCV inh, Marburg entry inh)
CCOc1c(Cl)cc(C(=O)NCCN2CCCCC2)cc1Cl	HCV inh 10µM, Marburg entry inh inconclusive
CCn1nc(C)cc1C(=O)N1CCC2(CC1)c1ccccc1[C@@H](NC(=O)c1cccnc1)[C@@H]2O	none (no result: LASV entry inh, HCV inh, HCMV antiviral, Marburg entry inh)
C[C@H](c1ccccc1)N1C[C@H](COCc2ccccc2)Oc2cc(N3CCC[C@H]3CO)ccc2S1(=O)=O	HCMV antiviral -64 (no result: LASV entry inh, HCV inh, Marburg entry inh)
CCC(=O)N1c2ccccc2CC1C(=O)NCc1ccccc1Cl (stereo unspecified)	none (no result: HCV inh, Marburg entry inh)
COc1ccccc1NC(=O)Cc1c(C(=O)O)[nH]c2ccc(Cl)cc12	none (no result: HCV inh, Marburg entry inh)
CCOC(=O)c1ccc(-n2[nH]c(-c3ccccc3)cc2=O)cc1	LASV entry inh inconclusive, FMDV antiviral inconclusive, HCV inh 14.1µM
COc1ccc(CNC(=O)CN(Cc2ccccc2)S(=O)(=O)c2ccc(Cl)cc2)cc1	FMDV antiviral inconclusive, HCV inh 10µM
CCc1cc(=O)oc2cc(C)cc(OCC(=O)NCCc3c[nH]c4ccccc34)c12	FMDV antiviral inconclusive, HCV inh 2.2µM (no result: LASV entry inh, Marburg entry inh)
Cc1c(C(=O)OC/C(O)=C(\C#N)c2nc3ccccc3[nH]2)oc2ccc(Br)cc12	none
Cc1ccc2[nH]c3c(c2c1)CN(C(=O)CN1CCN(C(=O)c2ccco2)CC1)CC3	none (no result: LASV entry inh, FMDV antiviral, HCV inh, Marburg entry inh)
Cc1n[nH]c(C)c1N1C(=O)c2cccc3c(Br)ccc(c23)C1=O	LASV entry inh inconclusive, HCV inh inconclusive
Cc1cc(C)cc(OCC(=O)Nc2c(C)ccc3nsnc23)c1	none (no result: HCV inh)
COc1ccc(CNc2ccnc(-c3cccc(C#N)c3)n2)c(OC)c1	none (no result: LASV entry inh, HCV inh, HCMV antiviral, Marburg entry inh)
S=P(N1CCCCCC1)(N1CC1)N1CC1	LASV entry inh inconclusive, Marburg entry inh 7.1µM
CCCOc1ccc(Cc2c(Cl)nc(SC)nc2N(C)C)cc1	LASV entry inh inconclusive, FMDV antiviral inconclusive, HCV inh inconclusive, HCMV antiviral -66.8, Marburg entry inh inconclusive
O=C(CSc1nncn1-c1ccccc1)Nc1cccc(S(=O)(=O)N2CCCCC2)c1	none (no result: FMDV antiviral)
COc1ccc(-c2csc(=Nc3ccccc3)n2CCO)cc1F	FMDV antiviral inconclusive, Marburg entry inh inconclusive (no result: HCV inh)
NC(=O)CCCn1c(C(=O)c2cc(Cl)c(N)c(Cl)c2)c2ccc([N+](=O)[O-])cc2[n+]1[O-]	FMDV antiviral inconclusive, HCV inh 11µM (no result: LASV entry inh, Marburg entry inh)
CSC(=Nc1ccccc1)c1c(O)n(C)c(=O)n(C)c1=O	none
CC(=O)Nc1ccc(NC(=O)CN(c2ccc([N+](=O)[O-])cc2)S(=O)(=O)c2ccccc2)cc1	HCMV antiviral inconclusive (no result: LASV entry inh, Marburg entry inh)
Cc1sc(NC(=O)/C=C/c2ccc3c(c2)OCO3)nc1-c1ccccc1	LASV entry inh inconclusive, FMDV antiviral 6.31µM, HCV inh inconclusive, HCMV antiviral inconclusive, Marburg entry inh inconclusive
Cc1cc(C(=O)NC(C)CCc2ccccc2)ccc1[N+](=O)[O-] (stereo unspecified)	none
COC(=O)C(=C/C(C)=C/c1cccnc1)C(=O)OC	FMDV antiviral 22µM, HCMV antiviral inconclusive, Marburg entry inh inconclusive
COc1ccc(-n2cnnc2SCC(=O)Nc2cc(C(C)(C)C)nn2-c2ccccc2)cc1	HCMV antiviral -96.5
CC1CCN(c2ccccc2NC(=O)c2cc([N+](=O)[O-])ccc2N2CCOCC2)CC1	LASV entry inh inconclusive, FMDV antiviral inconclusive, HCV inh inconclusive, HCMV antiviral -92.8, Marburg entry inh inconclusive
O[C@H]1C[C@H](c2ccccc2)N(CC2CCCCC2)C[C@@H]1n1cc(-c2ccc(F)cc2)nn1	FMDV antiviral inconclusive, HCMV antiviral -100.8 (no result: LASV entry inh, HCV inh, Marburg entry inh)
CC1CCc2nc(NC(=O)C3COc4ccccc4O3)sc2C1 (stereo unspecified)	FMDV antiviral 16µM, HCV inh inconclusive, HCMV antiviral -76 (no result: LASV entry inh, Marburg entry inh)
CCN(Cc1ccccc1)C(=O)Cn1cc(S(=O)(=O)Cc2cccc(Cl)c2)c2ccccc21	none (no result: HCV inh, Marburg entry inh)
COc1cccc(NC(=O)CSc2nccn2-c2cccc(OC)c2)c1	Marburg entry inh inconclusive
O=S1(=O)CCOC[C@H](Cc2ccccc2)N1Cc1cccc(C(F)(F)F)c1	HCV inh inconclusive (no result: LASV entry inh, Marburg entry inh)
O=C(CCc1ccc(S(=O)(=O)NC2CCCCC2)cc1)Nc1ccccc1	HCMV antiviral -68.9
CCCCN(C=O)c1c(CC)nc2ccc(C(=O)N3CCN(S(=O)(=O)CC)CC3)cn12	none (no result: LASV entry inh, HCV inh, Marburg entry inh)
COc1ccc(N(CC(=O)N/N=C/c2ccccc2F)S(=O)(=O)c2ccccc2)cc1	LASV entry inh inconclusive, HCV inh inconclusive, HCMV antiviral -76.8, Marburg entry inh inconclusive
